The structures appear in SMILES notation. Inconclusive results are not listed. Active and inactive are the calls of the source. The call rests on the fitted dose curve; in most records, active means well fitted cell-killing curve with a large enough effect; inconclusive means small, poorly fitted or top-dose-only effect, or effect the other way; inactive means no such curve, though single readings can be large or run the other way.
Potency means the concentration at half of the fitted maximal effect.

The nature of this experiment: Quantitative High-Throughput drug screen in 47 multiple myeloma cell lines against the NCATS MIPE library collection: INA6_PLB cell viability assay (AID 1918965; further: nearly all actives have a fitted effect of over 55% in size). To be noted: INA6 myeloma viability, CellTiter-Glo ATP luminescence, 48 h; series mostly up to 45.8 µM. From the text: PI: Beverly A. Mock Ph.D.
Laboratory of Cancer Biology and Genetics,
Center for Cancer Research, National Cancer Institute,
National Institute of Health, Bethesda, Maryland
Drug resistance and disease progression are common in multiple myeloma (MM) patients, underscoring the need for new therapeutic combinations. […] We hypothesized that effective combinations would reduce MYC expression and enhance p16 activity. […] These preclinical data identify potentially useful drug combinations for evaluation in drug-resistant MM and reveal potential mechanisms of combined drug sensitivity.
Described herein is the primary MIPE qHTS used to cherrypick compounds. Validated compounds were then further tested for potential synergistic activiy.
[1] Peat TJ, Gaikwad SM, Dubois W, Gyabaah-Kessie N, Zhang S, Gorjifard S, Phyo Z, Andres M, Hughitt VK, Simpson RM, Miller MA, Girvin AT, Taylor A, Williams D, D'Antonio N, Zhang Y, Rajagopalan A, Flietner E, Wilson K, Zhang X, Shinn P, Klumpp-Thomas C, McKnight C, Itkin Z, Chen L, Kazandijian D, Zhang J, Michalowski AM, Simmons JK, Keats J, Thomas CJ, Mock BA. Drug combinations identified by high-throughput screening promote cell cycle transition and upregulate Smad pathways in myeloma. Cancer Lett. 2023 Aug 1;568:216284. doi: 10.1016/j.canlet.2023.216284. Epub 2023 Jun 24. PMID: 37356470; PMCID: PMC10408729.
SEQUENCE No. (e.g., 1, 2, 3, etc.); […] (e.g., Cells, Incubation, Reagent, etc.); VALUE and DESCRIPTION.
1; Cells; 5 uL; white, solid bottom 1536-well Greiner assay plate.
2; Compounds; 23 nL; Kalypsis pin tool (Wako USA) equipped with a 1536-well pin head to transfer to the assay plates.
3; Incubation; 48 hours; 37C incubation.
4; Reagent;5uL; CellTiter Glo (Promega).
5; Detector; 425V; Luminescence; Viewlux PerkinElmer.
NOTES (numbers refer to Sequence numbers above)
1. The cell-based screening methods employed in this study were like those previously published. Briefly, the corresponding myeloma cell lines were screened in 1,536-well plates with 500 cells, 5-uL per well for inhibition of cell viability (assessed by measuring ATP levels with CellTiterGlo).
2. NCATS MIPE 4.0 library of approved and investigational drugs were added using the Kalypsis pin tool. Wells treated with DMSO only for 100% viability and media only wells for 0% viability were used as controls.
3. The assay plates were covered and incubated for 48 hours in a 37C, 5% CO2 incubator with controlled humidity.
4. After 48 hours, CellTilter-GloTM luminescent substrate mix (Promega) reagent was added to the assay plate and plates we incubated for 5 min at room temperature.
5. Signal was measured as median relative luminescence units on a ViewLux (PerkinElmer) multiplate reader.
[1] Heske CM, Davis MI, Baumgart JT, Wilson K, Gormally MV, Chen L, Zhang X, Ceribelli M, Duveau DY, Guha R, Ferrer M, Arnaldez FI, Ji J, Tran HL, Zhang Y, Mendoza A, Helman LJ, Thomas CJ. Matrix Screen Identifies Synergistic Combination of PARP Inhibitors and Nicotinamide Phosphoribosyltransferase (NAMPT) Inhibitors in Ewing Sarcoma. Clin Cancer Res. 2017 Dec 1;23(23):7301-7311. doi: 10.1158/1078-0432.CCR-17-1121. Epub 2017 Sep 12. PMID: 28899971; PMCID: PMC6636827.
In the case of `CCC(=O)N1CCN(c2ccc(-n3c(=O)ccc4cnc5ccc(-c6cnc7ccccc7c6)cc5c43)cc2C(F)(F)F)CC1`, the Potency is 0.0148 µM (active).

For `O=C(NC[C@H](O)CO)c1ccncc1Nc1ccc(I)cc1F`, the Potency is 5.9 µM (active).

As to `CO[C@@H]1C(N(C)C(=O)c2ccccc2)C[C@H]2O[C@]1(C)n1c3ccccc3c3c4c(c5c6ccccc6n2c5c31)C(=O)NC4=O` (stereo not given in full), the Potency is 1.48 µM (active).

For `c1ccc(-c2oc3ncnc(NC[C@@H]4CCCO4)c3c2-c2ccccc2)cc1`, the Potency was 16.6 µM (active).

With `Cc1cnc(-c2cc(N3CCN(C(=O)CCS(C)(=O)=O)CC3)ncc2Cl)c(C)c1`, the Potency is 18.7 µM (active).

As to `COc1ccc2c(c1)c(C1=C(c3c[nH]c4ccccc34)C(=O)NC1=O)cn2CCCN(C)C`, the Potency was 0.526 µM (active).

Consider `N#CC(c1ccc(Cl)cc1)c1c(Cl)cc(-n2ncc(=O)[nH]c2=O)cc1Cl` (stereo not given), for which the Potency was 23.5 µM (active).

Take `CC(C)CNc1ccnc(NCc2csc(-c3ccccc3)n2)n1`: the Potency is 2.64 µM (active).

As to `CNC(=O)c1cc(COc2nnc(Nc3ccc(Cl)cc3)c3ccoc23)ccn1`, the Potency was 13.2 µM (active).

On to `CCCCC(C)(C)[C@H](O)C=C[C@H]1[C@H](O)CC(=O)[C@H]1CC=CCCCC(=O)O`, for which the Potency was 23.5 µM (active).

With `O=C(O)C1=CC(O)C(O)[C@H](O)C1` (stereo not given in full), the Potency result was “inactive”.

Consider `NC(=O)c1noc([C@H](CCCC2CCCCC2)CC(=O)NO)n1`, for which the Potency was 14.8 µM (active).

With `O=[N+]([O-])c1ccc(Nc2ccccc2-c2ccccc2)c2nonc12`, the Potency is 26.4 µM (active).

For the molecule `O=C1C(c2c(O)[nH]c3ccccc23)=Nc2ccccc21`, the Potency result is “inactive”.

As to `CCC[C@H](N[C@@H](C)C(=O)N1[C@@H]2CCCC[C@H]2C[C@H]1C(=O)O)C(=O)OCC`, the Potency result is “inactive”.

In the case of `C[C@@]1(C(=O)Nc2ccc(F)nc2)CCCN1c1nc(Nc2cc(C3CC3)[nH]n2)c2cccn2n1`, the Potency is 13.2 µM (active).

Turning to `CC1C(=O)OC2C(O)C34C5CC(C(C)(C)C)C36C(OC(=O)C6O)OC4(C(=O)O5)C12O` (stereo not given), the Potency entry was “inactive”.

Regarding `O=C(Nc1ccc(OC(F)(F)F)cc1)c1sccc1NCc1ccnc2ccccc12`, the Potency was 18.7 µM (active).

For the molecule `O=c1cc(-c2ccc(O)c(O)c2)oc2cc(O)cc(O)c12`, the Potency was 26.4 µM (active).

Take `Cc1cnc(CNC(=O)c2c(=O)c3ccc(N4CCCN(C)CC4)nc3n3c2sc2ccccc23)cn1`: the Potency is 2.57 µM (active).

For the molecule `C[C@H](CCC(=O)O)[C@H]1CC[C@H]2[C@H]3[C@@H](CC[C@]12C)[C@@]1(C)CC[C@@H](O)C[C@H]1C[C@@H]3O`, the Potency result was “inactive”.

`OC(c1cc(C(F)(F)F)nc2c(C(F)(F)F)cccc12)C1CCCCN1` (stereo not given): the Potency is 23.5 µM (active).

`Cn1cnc(-c2cc3nccc(Oc4ccc(NC(=S)NC(=O)Cc5ccccc5)cc4F)c3s2)c1`: the Potency is 6.62 µM (active).

As for `N#CC(c1ccnc(NCCc2cccnc2)n1)c1nc2ccccc2s1` (stereo not given), the Potency is 3.72 µM (active).

For the molecule `COc1ccc2cc1Oc1ccc(cc1)C[C@H]1c3cc(c(OC)cc3CCN1C)Oc1c(OC)c(OC)cc3c1[C@H](C2)N(C)CC3`, the Potency was 18.7 µM (active).

As to `Cc1cnc(Nc2cccc(CN3CCOCC3)c2)nc1Nc1cccc(S(=O)(=O)NC(C)(C)C)c1`, the Potency is 0.469 µM (active).

With `Cc1cn([C@@H]2C[C@@H](O)[C@H](CO)O2)c(=O)[nH]c1=O`, the Potency is 0.0166 µM (active).

As for `C[C@]12CC[C@@H]3c4ccc(O)cc4CC[C@H]3[C@H]1[C@@H](O)[C@@H](O)[C@H]2O`, the Potency entry is “inactive”.

Regarding `CNC(=O)c1cc(Oc2ccc(NC(=O)Nc3ccc(Cl)c(C(F)(F)F)c3)c(F)c2)ccn1`, the Potency was 5.9 µM (active).

For `N#CC1(c2cccc(C(=O)Nc3cc(Oc4ccc5nc(NC(=O)C6CC6)sc5n4)ccc3F)c2Cl)CC1`, the Potency was 5.9 µM (active).

Turning to `COc1cc(Cl)cn2c(-c3cccc(NC4CNC4)n3)cnc12`, the Potency is 16.6 µM (active).

As to `O=S(=O)(NCCNCC=Cc1ccc(Br)cc1)c1cccc2cnccc12`, the Potency is 7.43 µM (active).

As to `C=CC[N+]1([C@H]2C[C@H]3[C@@H]4CC[C@H]5C[C@H](O)[C@@H](N6CCOCC6)C[C@]5(C)[C@@H]4CC[C@]3(C)[C@H]2OC(C)=O)CCCC1`, the Potency entry was “inactive”.

For the molecule `CC(=O)O[C@]1(C(C)=O)CC[C@H]2[C@@H]3C=C(Cl)C4=CC(=O)[C@@H]5C[C@H]5[C@]4(C)[C@@H]3CC[C@@]21C`, the Potency was 14.8 µM (active).

For the molecule `Nc1nc(Cl)nc2c1ncn2[C@@H]1O[C@H](CO)[C@@H](O)[C@H]1F`, the Potency was 0.0148 µM (active).

Consider `C[C@@H]1CC=CC=CC=CC=C[C@@H](O[C@@H]2O[C@H](C)[C@@H](O)[C@H](N)[C@H]2O)C[C@@H]2O[C@](O)(C[C@@H](O)C[C@@H]3O[C@@H]3C=CC(=O)O1)C[C@H](O)[C@@H]2C(=O)O`, for which the Potency was 18.7 µM (active).

For `CNC(=O)[C@H](CC1=CN=C2C=CCC=C12)NC(=O)[C@@H](CC(=O)NO)CC(C)C`, the Potency is 33.2 µM (active).

Consider `CC1=C(CC(=O)O)c2cc(F)ccc2C1=Cc1ccc(S(C)=O)cc1` (stereo not given), for which the Potency is 18.7 µM (active).

Regarding `CCOC(=O)N1CCN([N+]([O-])=NOc2cc(ON=[N+]([O-])N3CCN(C(=O)OCC)CC3)c([N+](=O)[O-])cc2[N+](=O)[O-])CC1`, the Potency is 2.35 µM (active).

Take `Cc1cccc(-c2[nH]c(C(C)(C)C)nc2-c2ccc3c(c2)OCO3)n1`: the Potency was 2.64 µM (active).
